Results on 27 compounds are retold here after ChEMBL document CHEMBL1157539, “Thousands of chemical starting points for antimalarial lead identification” (Nature, 2010).

What all share (type): functional
For assay [1], the system named is Plasmodium falciparum. Description: GSK_TCMDC: Inhibition of Plasmodium falciparum 3D7 in whole red blood cells, using parasite LDH activity as an index of growth. Test compounds present at 2uM.
In assay [2] the test system is Plasmodium falciparum. Description: GSK_TCMDC: Inhibition of Plasmodium falciparum Dd2 in whole red blood cells, using parasite LDH activity as an index of growth. Test compounds present at 2uM.
Assay [3] deals with HepG2. Description: GSK_TCMDC: Percent inhibition of human HepG2 cell line. Test compounds present at 10uM.

For orientation: Inhibition means the share of the control response that was lost under treatment. On to `CNC(=O)/C=C/c1cc(NC(=O)Nc2ccnc3c(Br)cccc23)ccc1OC`, for which the Inhibition is 95% in assay [1], 68% in assay [2] and 12% in assay [3].

Turning to `Cc1ccc(Cn2ncc(N3CCC(N)CC3)c(Cl)c2=O)cc1NC(=O)Nc1ccc(-c2ccccc2)cc1.O=C(O)C(F)(F)F`, the Inhibition in assay [1] is recorded as 90%; in assay [2], 25%; in assay [3] it was 29%.

Take `CCN(c1ccccc1)S(=O)(=O)c1ccc(NC(=O)c2cc(-c3cc(C)ccc3O)n[nH]2)cc1`: the Inhibition is listed as 99% in assay [1], 55% in assay [2] and 49% in assay [3].

Turning to `O=c1cc(NCCCNC(c2ccccc2)c2ccc(Cl)c(Cl)c2)[nH]c2ccccc12` (stereo unspecified), the Inhibition in assay [1] is on record as 89%; in assay [2], 94%; in assay [3], 13%.

In the case of `CN1CCN(c2ccnc3ccc(NC(=O)Nc4ccc(-c5ccncc5)c(C#N)c4)cc23)CC1`, the figures for the Inhibition in assay [1], in assay [2] and in assay [3] were 100%, 99% and 32%, respectively.

Take `O=C(O)C(F)(F)F.Oc1ccc(CCNc2nc(NCc3ccc4cc(Cl)ccc4c3)nc(N3CCNCC3)n2)cc1`: the results for the Inhibition in assay [1], in assay [2] and in assay [3] were 92%, 38% and 14%, respectively.

`Fc1ccc(CNc2nc(-c3ccc(F)c(C(F)(F)F)c3)n(-c3cccc(C(F)(F)F)c3)n2)cc1`: the Inhibition in assay [1] was determined as 95%; in assay [2], 80%; in assay [3], 0%.

As for `O=C(Nc1cccc(-c2cccc(-c3nc4cc(C(F)(F)F)ccc4[nH]3)c2)c1)c1c[nH]cn1`, the results for the Inhibition in assay [1], in assay [2] and in assay [3] were 100%, 100% and 14%, respectively.

As for `COc1c(C2CCN(CCCCNC(=O)c3cc(-c4ccc(Cl)cc4)[nH]c3C)CC2)ccc2c1CCCC2`, the Inhibition in assay [1] amounted to 100%; in assay [2] it was 91%; in assay [3], 53%.

`CCCCCN1CCCC1CNS(=O)(=O)c1ccc(C(=O)Nc2ccc(C(F)(F)F)cc2)cc1.O=C(O)C(F)(F)F` (stereo unspecified): the results for the Inhibition in assay [1], in assay [2] and in assay [3] were 87%, 0% and 19%, respectively.

Consider `CCCCNC(=N)Nc1ccc(OCCCOc2ccc(NC(=N)NCCCC)cc2)cc1`, for which the figures for the Inhibition in assay [1], in assay [2] and in assay [3] were 96%, 97% and 15%, respectively.

Take `COc1ccc(-c2cc(-c3nc4cc(C(=O)N5CCOCC5)ccc4[nH]3)c(=O)n(C)c2)cc1OC.O=C(O)C(F)(F)F`: the figures for the Inhibition in assay [1], in assay [2] and in assay [3] were 93%, 95% and 6%, respectively.

On to `O=C(/C=C/c1ccc(Cl)c(Cl)c1)NCCCCN1CCCN(C(=O)Nc2ccc(Cl)c(Cl)c2)CC1`, for which the Inhibition in assay [1] was determined as 96%; in assay [2], 1%; in assay [3], 22%.

On to `Cc1ccccc1CNc1nccc(NCCC(=O)Nc2ccccc2)n1.O=C(O)C(F)(F)F`, for which the figures for the Inhibition in assay [1], in assay [2] and in assay [3] were 90%, 15% and 16%, respectively.

For the compound `COCCn1ccc2c3c(N)nc(N)nc3ccc21`, the Inhibition in assay [1] stood at 93%; in assay [2], 29%; in assay [3], 43%.

Consider `COc1ccc2nccc([C@@H](O)CN3CCC(NC(=O)C(c4ccccc4C)N4CCC(Cc5ccccc5)CC4)CC3)c2c1` (stereo partly specified), for which the Inhibition amounted to 100% in assay [1], 97% in assay [2] and 10% in assay [3].

Regarding `O=C(NC1CC1)c1ccc(N2CCOc3ccc(Cl)cc32)s1`, the Inhibition in assay [1] is on record as 94%; in assay [2] it was 73%; in assay [3], 8%.

With `CN(C)c1ccc(C=C2SC(=N)N(c3nccs3)C2=O)cc1`, the figures for the Inhibition in assay [1], in assay [2] and in assay [3] were 97%, 50% and 38%, respectively.

As for `CCOc1ccc2[nH]c(C)cc(=NN=Cc3ccccc3F)c2c1`, the figures for the Inhibition in assay [1], in assay [2] and in assay [3] were 100%, 99% and 0%, respectively.

Consider `COc1ccc2nccc([C@@H](O)CN3CCC(NCc4nc5cc(F)c(F)cc5[nH]4)CC3)c2c1.O=C(O)C(=O)O`, for which the Inhibition amounted to 96% in assay [1], 36% in assay [2] and 12% in assay [3].

`Cc1ccc(C2CC(c3cccs3)=NN2C(=O)c2ccc(Br)o2)cc1` (stereo unspecified): the Inhibition is listed as 99% in assay [1], 69% in assay [2] and 11% in assay [3].

For `Cc1c(S(=O)(=O)Nc2ccc3ccn(CCN(C)C)c3c2)sc2ccc(Cl)cc12.Cl`, the Inhibition in assay [1] is 98%; in assay [2], 94%; in assay [3] it was 15%.

Take `Cc1cc(N2CCCC2)nc(Nc2ccc(NC(=O)c3ccc(Br)o3)cc2)n1`: the values for the Inhibition in assay [1], in assay [2] and in assay [3] were 99%, 57% and 17%, respectively.

As to `O=C(c1cccc(-c2noc(C(F)(F)F)n2)c1)N1CCN(c2ccncc2)CC1`, the Inhibition stood at 90% in assay [1], 56% in assay [2] and 14% in assay [3].

Take `CC(=O)Nc1ccc(OCCCN(Cc2ccccc2C(F)(F)F)c2ccc(C(F)(F)F)c(C#N)c2)c(Cl)c1`: the Inhibition was determined as 85% in assay [1], 43% in assay [2] and 5% in assay [3].

Regarding `Cc1cc(N[C@@H](Cc2ccccc2)C(=O)NCc2cccc(F)c2)nc(NCCOc2ccccc2)n1.O=C(O)C(F)(F)F`, the figures for the Inhibition in assay [1], in assay [2] and in assay [3] were 97%, 7% and 0%, respectively.

`CCN1CCCC1CN(Cc1ccc(-c2ccc(C(F)(F)F)cc2)cc1)C(=O)Cn1c(CCc2cccc(F)c2F)nc(=O)c2ccccc21.O=C(O)C(O)C(O)C(=O)O` (stereo unspecified): the Inhibition came to 94% in assay [1], 51% in assay [2] and 40% in assay [3].
